Laboratory results published in the supplement of paper PMC8728848.
This is one part of a sample in which the strongest signals are shown more often than they occur.

B1: Surfactant Protein D (Human); Neck + Carbohydrate Recognition Domain (NCRD) (Homo sapiens) (protein)
chain: MLLFLLSALVLLTQPLGYLEAEMKTYSHRTMPSACTLVMCSSVESGLPGRDRDGREGPRGEKGDPGLPGAAGQAGMPGQAGPVGPKGDNGSVGEPGPKGDTGPSGPPGPPGVPGPAGREGALGKQGNIGPQGKPGPKGEAGPKGEVGAPGMQGSAGARGLAGPKGERGVPGERGVPGNTGAAGSAGAMGPQGSPGARGPPGLKGDKGIPGDKGAKGESGLPDVASLRQQVEALQGQVQHLQAAFSQYKKVELFPNGQSVGEKIFKTAQFVKPFTEAQLLCTQAGGQLASPRSAAENAALQQLVVAKNEAAFLSMTDSKTEGKFTYPTGESLVYSNWAPGEPNDDGGSEDCVEIFTNGKWNDRACGEKRLVVCEF
B2: Onconase (Rana pipiens), P22069 (protein)
chain: QDWLTFQKKHITNTRDVDCDNIMSTNLFHCKDKNTFIYSRPEPVKAICKGIIASKNVLTTSEFYLSDCNVTSRPCKYKLKKSTNKFCVTCENQAPVHFVGVGSC

What was measured:
Assay in all cases: glycan array binding signal (z-score within array); higher = stronger binding
Settings in all cases: glycan notation: IUPAC condensed, linker removed
[1] = target: Fuc(a1-3)[Gal(b1-4)]GlcNAc(b1-3)Gal(b1-3)[Fuc(a1-4)]GlcNAc
How it was run: (§1)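 Glycan array data came from 3228 arrays in the Consortium for Functional Glycomics database, and only arrays with an available protein sequence were kept. Glycan names were put into IUPAC-condensed notation, and columns mapping to the same glycan were averaged. The binding signal is a within-array Z-score, averaged across arrays of one protein sequence run at different concentrations or buffers and across linkers. A negative Z-score can be read as non-binding.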

[2] = target: Fuc(a1-3)[Gal(b1-4)]GlcNAc(b1-4)Gal(b1-4)[Fuc(a1-3)]GlcNAc(b1-4)Gal(b1-4)[Fuc(a1-3)]GlcNAc
How it was run: as §1

[3] = target: Gal(a1-6)Glc
How it was run: as §1

[4] = target: Gal(b1-3)Gal(b1-4)GlcNAc
How it was run: as §1

[5] = target: Gal(b1-3)GlcNAc
How it was run: as §1

[6] = target: Gal(b1-3)GlcNAc(b1-2)Man(a1-3)[Gal(b1-3)GlcNAc(b1-2)Man(a1-6)]Man(b1-4)GlcNAc(b1-4)GlcNAc
How it was run: as §1

[7] = target: Gal(b1-3)GlcNAc(b1-3)Gal(b1-4)Glc
How it was run: as §1

[8] = target: Gal(b1-3)[Fuc(a1-4)]GlcNAc
How it was run: as §1

[9] = target: Gal(b1-3)[Fuc(a1-4)]GlcNAc(b1-3)Gal(b1-4)[Fuc(a1-3)]GlcNAc
How it was run: as §1

[10] = target: Gal(b1-4)GlcNAc(b1-3)[Gal(b1-4)GlcNAc(b1-6)]Gal(b1-4)GlcNAc
How it was run: as §1

[11] = target: Gal6S(b1-4)Glc
How it was run: as §1

[12] = target: GlcNAc(b1-3)[GlcNAc(b1-6)]GalNAc
How it was run: as §1

[13] = target: GlcNAc(b1-4)GlcNAc(b1-4)GlcNAc
How it was run: as §1

[14] = target: GlcNAc(b1-4)GlcNAc(b1-4)GlcNAc(b1-4)GlcNAc(b1-4)GlcNAc(b1-4)GlcNAc
How it was run: as §1

[15] = target: Man(a1-2)Man(a1-2)Man(a1-3)Man
How it was run: as §1

[16] = target: Man(a1-2)Man(a1-2)Man(a1-6)[Man(a1-3)]Man
How it was run: as §1

[17] = target: Man(a1-2)Man(a1-3)[Man(a1-2)Man(a1-6)]Man
How it was run: as §1

[18] = target: Man(a1-2)Man(a1-3)[Man(a1-6)]Man(a1-6)[Man(a1-2)Man(a1-3)]Man(b1-4)GlcNAc(b1-4)GlcNAc
How it was run: as §1

[19] = target: Man(a1-2)Man(a1-6)[Man(a1-3)]Man(a1-6)[Man(a1-2)Man(a1-2)Man(a1-3)]Man(b1-4)GlcNAc(b1-4)GlcNAc
How it was run: as §1

[20] = target: Man(a1-3)[Man(a1-6)]Man(a1-6)[Man(a1-2)Man(a1-3)]Man(b1-4)GlcNAc(b1-4)GlcNAc
How it was run: as §1

[21] = target: Neu5Ac(a2-3)Gal
How it was run: as §1

[22] = target: Neu5Ac(a2-3)Gal(b1-3)[Fuc(a1-4)]GlcNAc(b1-3)Gal(b1-4)[Fuc(a1-3)]GlcNAc
How it was run: as §1

[23] = target: Neu5Ac(a2-3)[GalNAc(b1-4)]Gal(b1-4)Glc
How it was run: as §1

[24] = target: Neu5Ac(a2-3)[Neu5Ac(a2-6)]GalNAc
How it was run: as §1

[25] = target: Neu5Ac(a2-8)Neu5Ac(a2-3)[GalNAc(b1-4)]Gal(b1-4)Glc
How it was run: as §1

[26] = target: Neu5Ac(b2-6)Gal(b1-4)GlcNAc
How it was run: as §1

[27] = target: Fuc(a1-3)[Gal(b1-4)]GlcNAc(b1-4)Gal(b1-4)[Fuc(a1-3)]GlcNAc
How it was run: as §1

[28] = target: Gal(a1-2)Gal
How it was run: as §1

[29] = target: Gal(b1-2)Gal
How it was run: as §1

[30] = target: Gal(b1-4)GlcNAc(b1-3)Gal(b1-4)[Fuc(a1-3)]GlcNAc(b1-3)Gal(b1-4)[Fuc(a1-3)]GlcNAc
How it was run: as §1

[31] = target: Gal3S(b1-4)Glc6S
How it was run: as §1

[32] = target: Gal6S(b1-4)Glc6S
How it was run: as §1

[33] = target: Glc(b1-6)Glc
How it was run: as §1

[34] = target: GlcNAc(b1-2)Gal(b1-3)GlcNAc
How it was run: as §1

[35] = target: GlcNAc(b1-3)GalNAc
How it was run: as §1

[36] = target: Neu5Ac(a2-3)Gal(b1-4)GlcNAc(b1-3)Gal(b1-4)[Fuc(a1-3)]GlcNAc
How it was run: as §1

[37] = target: Neu5Ac(a2-6)Gal(b1-4)GlcNAc
How it was run: as §1

[38] = target: Neu5Ac(a2-8)Neu5Ac(a2-8)Neu5Ac(a2-8)Neu5Ac(a2-3)[GalNAc(b1-4)]Gal(b1-4)Glc
How it was run: as §1

[39] = target: Neu5Ac9Ac(a2-6)Gal(b1-4)GlcNAc
How it was run: as §1

[40] = target: Neu5Gc(a2-3)Gal(b1-3)[Fuc(a1-4)]GlcNAc
How it was run: as §1

Row | Binder | glycan array binding signal (z-score) [1] | glycan array binding signal (z-score) [2] | glycan array binding signal (z-score) [3] | glycan array binding signal (z-score) [4] | glycan array binding signal (z-score) [5] | glycan array binding signal (z-score) [6] | glycan array binding signal (z-score) [7] | glycan array binding signal (z-score) [8] | glycan array binding signal (z-score) [9] | glycan array binding signal (z-score) [10] | glycan array binding signal (z-score) [11] | glycan array binding signal (z-score) [12] | glycan array binding signal (z-score) [13] | glycan array binding signal (z-score) [14] | glycan array binding signal (z-score) [15] | glycan array binding signal (z-score) [16] | glycan array binding signal (z-score) [17] | glycan array binding signal (z-score) [18] | glycan array binding signal (z-score) [19] | glycan array binding signal (z-score) [20] | glycan array binding signal (z-score) [21] | glycan array binding signal (z-score) [22] | glycan array binding signal (z-score) [23] | glycan array binding signal (z-score) [24] | glycan array binding signal (z-score) [25] | glycan array binding signal (z-score) [26] | glycan array binding signal (z-score) [27] | glycan array binding signal (z-score) [28] | glycan array binding signal (z-score) [29] | glycan array binding signal (z-score) [30] | glycan array binding signal (z-score) [31] | glycan array binding signal (z-score) [32] | glycan array binding signal (z-score) [33] | glycan array binding signal (z-score) [34] | glycan array binding signal (z-score) [35] | glycan array binding signal (z-score) [36] | glycan array binding signal (z-score) [37] | glycan array binding signal (z-score) [38] | glycan array binding signal (z-score) [39] | glycan array binding signal (z-score) [40]
1 | B1 | -0.257 | -0.273 | -0.083 | -0.274 | -0.263 | -0.275 | -0.271 | -0.233 | -0.053 | -0.29 | -0.216 | -0.258 | -0.24 | 0.127 | 6.02 | 5.46 | 4.89 | 6.78 | 5.33 | 4.68 | -0.243 | 0.1 | -0.277 | -0.296 | -0.238 | -0.288 | – | – | – | – | – | – | – | – | – | – | – | – | – | –
2 | B2 | – | – | – | – | – | – | – | -0.553 | – | – | – | – | – | – | – | – | – | – | – | – | – | – | – | – | – | – | 1.21 | 3.22 | 2.63 | 2.54 | -0.281 | 0.598 | 0.027 | -0.449 | -0.84 | -0.671 | 0.51 | 2.71 | -0.006 | 1.6
